Compound activity deposited in PubChem by National Center for Advancing Translational Sciences (NCATS).
POLB inh: blocks human DNA polymerase beta activity; P06746; Pol beta primer extension/strand displacement, fluorescence kinetic; Potency, µM (highest dose often 114 µM), usual class: inhibitors; 340,000 tested, 1.3% active
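Homogeneous kinetic assay of primer extension and strand displacement by 10 nM Pol beta, preincubated 15 min at room temperature with compound before 50 nM substrate (final) was added. Read at 0 and 10 min; four-parameter Hill fit.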
KAT2A inh: inhibitors of human GCN5L2 histone acetyltransferase; Q92830; GCN5L2 HAT assay, ThioGlo1 CoA-SH fluorescence; Potency, µM (highest dose often 58.9 µM), actives largely listed as inhibitors; 390,000 tested, 0.21% active; AID 504327
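Compounds, pin-transferred from DMSO stocks, meet 20nM GCN5L2 for 15 min before the reaction begins with H3(1-25) peptide (75uM) and acetyl-CoA (70uM). Thiol-reactive ThioGlo1 reports CoA release over 20 min at room temperature.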
GLS inh: inhibitors of human glutaminase (GLS). O94925. GLS enzymatic activity, qHTS titration. Potency, µM (highest dose often 45.5 µM), actives largely listed as inhibitors. 410,000 tested, 0.21% active. AID 624170
Target sequence (O94925 whole entry, looked up): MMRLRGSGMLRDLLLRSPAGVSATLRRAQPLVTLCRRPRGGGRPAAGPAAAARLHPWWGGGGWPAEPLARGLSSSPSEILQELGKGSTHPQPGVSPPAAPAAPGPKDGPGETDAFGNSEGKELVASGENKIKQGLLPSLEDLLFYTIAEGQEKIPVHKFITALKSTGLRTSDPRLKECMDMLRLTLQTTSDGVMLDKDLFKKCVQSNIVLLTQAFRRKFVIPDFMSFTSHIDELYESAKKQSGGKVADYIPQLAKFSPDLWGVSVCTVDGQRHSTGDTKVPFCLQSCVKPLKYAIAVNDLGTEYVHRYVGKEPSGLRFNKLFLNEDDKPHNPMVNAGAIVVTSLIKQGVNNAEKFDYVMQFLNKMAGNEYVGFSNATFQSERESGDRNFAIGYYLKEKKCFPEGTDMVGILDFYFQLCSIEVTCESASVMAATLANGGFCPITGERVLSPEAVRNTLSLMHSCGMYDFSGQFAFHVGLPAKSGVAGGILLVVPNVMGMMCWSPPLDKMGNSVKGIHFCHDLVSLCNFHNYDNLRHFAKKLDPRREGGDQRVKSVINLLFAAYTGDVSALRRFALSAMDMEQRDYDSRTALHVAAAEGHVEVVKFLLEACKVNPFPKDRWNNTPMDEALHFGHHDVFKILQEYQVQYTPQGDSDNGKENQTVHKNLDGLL
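Read-out is an Amplex red fluorescence increase coupled through glutamate oxidase and HRP, measured before and after 30 min room-temperature incubation. hKGA is in 45 mM KH2PO4 (pH 8.2) with 0.02% Tween-20; glutamine added as 1mM solution.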
POLI inh: blocks human DNA polymerase iota activity; Potency, µM (doses to about 115 µM), actives largely listed as inhibitors; 390,000 tested, 1% active; Q9UNA4; Pol iota fluorescent replication assay, 10 min
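Pol iota at 10 nM preincubated 15 min with compounds at room temperature; reaction started with fluorescent substrate, 50 nM final. Fluorescence read kinetically at 0 and 10 min; buffer-only wells as negative control.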
Pol kappa inh: DNA polymerase kappa (human) inhibition; 400,000 tested, 0.53% active; Potency, µM (doses to about 107 µM), most hits filed as inhibitors; purified Pol kappa, fluorescent DNA synthesis assay, 10 min
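10 nM Pol kappa was preincubated with compounds for 15 min at room temperature. Reaction started with 50 nM (final) substrate. Fluorescence read kinetically at 0 and 10 min.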
POLH inh: DNA polymerase eta (human) inhibition. recombinant Pol eta, fluorescent DNA replication assay. Q9Y253. 390,000 tested, 1.2% active. AID 588591. Potency, µM (top dose mostly 114 µM), most hits filed as inhibitors
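Pol eta (10 nM) was preincubated with compounds for 15 min at room temperature, after which fluorescent replication substrate (50 nM final) was added to start the reaction. Fluorescence was read kinetically at 0 and 10 min.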
Large screens that a line does not name were inactive; ! = not active in a repeat. Shown are actives, neighbours in structure and some others; about 2.4% of the full set was active somewhere. Calls follow the shape of the dose curve; as a rule, active = well fitted inhibition curve with a large enough effect; inconclusive = small, poorly fitted or top-dose-only effect, or another doubt; inactive = no such curve, though single readings can be large or run the other way.

Cc1nc(S/C(=C/c2ccc(-c3ccc(Cl)cc3)o2)C(=O)O)n[nH]1	POLH inh 25µM
O=C(CCCN1C(=O)/C(=C\c2cccs2)SC1=S)Nc1cccc(C(=O)O)c1	none
Cc1ccc(Oc2nc3ccccn3c(=O)c2/C=C(\C#N)c2nc3ccccc3s2)c(C)c1	none
COC(=O)c1ccc(COc2ccc3ccc(=O)oc3c2)o1	none
O=S(=O)(O)c1ccc2c(N=Nc3ccc(S(=O)(=O)O)c4ccccc34)c(O)c(S(=O)(=O)O)cc2c1	POLI inh 44.7µM, Pol kappa inh 44.7µM (no result: POLB inh, POLH inh)
O=C(CSc1nc(O)cc(=O)n1-c1ccccc1)Nc1nc2ccccc2s1	POLB inh inconclusive, POLI inh 11µM, Pol kappa inh inconclusive
COc1ccc(OC)c(N=c2ssnc2Cl)c1	KAT2A inh 28µM, POLI inh inconclusive
Cc1ccc(C)n1-c1ccc(C(=O)O)cc1	POLB inh 3.2µM, KAT2A inh inconclusive (no result: GLS inh, POLI inh, Pol kappa inh, POLH inh)
O=c1n(CCCN2CCN(c3cccc(Cl)c3)CC2)nc2ccccn12	KAT2A inh 11.2µM!
CCOc1ccc(S(=O)(=O)Nc2ccccc2C(=O)N2CCCC2)cc1	none
Cn1c2ccccc2c2cc(/C=N/NC(=O)c3ccccc3F)ccc21	POLI inh inconclusive
O=C(NNC(=O)c1cc2cc3ccccc3nc2s1)c1ccc(F)cc1	POLB inh 0.32µM, POLI inh inconclusive, POLH inh inconclusive
Cc1sc2nc3c(SC(C)C(=O)O)cc(C(=O)c4ccccc4O)cn3c(=O)c2c1C (stereo not given)	POLB inh inconclusive, GLS inh inconclusive, POLI inh inconclusive, POLH inh inconclusive
COC(=O)c1cccc(C(=O)Nc2ccc(F)cc2)n1	KAT2A inh 15.8µM
O=C1C=CC(=O)c2c(O)c(Cl)c(Cl)c(O)c21	KAT2A inh 20µM, Pol kappa inh 7.1µM (no result: POLB inh, GLS inh, POLI inh, POLH inh)
Cc1ccc(/C=N/NC(=O)C(=O)N/N=C/c2ccc(C)o2)o1	none
CC(=O)Nc1ccc(S(=O)(=O)Nc2nc3nc(-c4ccccc4)cc(-c4ccccc4)n3n2)cc1	KAT2A inh inconclusive, GLS inh inconclusive, POLI inh inconclusive, Pol kappa inh 79µM
Cc1cc(C)c(NC(=O)CN(c2ccccc2)S(=O)(=O)N(C)C)c(C)c1	POLB inh 35µM, POLI inh 89µM, Pol kappa inh inconclusive, POLH inh inconclusive
Cc1csc(N2CCN(c3cc4nc(-c5ccncc5)[nH]c4cc3Cl)CC2)n1	POLB inh 35µM, POLI inh inconclusive
COc1ccc(C(=O)O)c(O)c1OC	none (no result: POLB inh, GLS inh, POLI inh, POLH inh)
O=C(CSc1ccccn1)Nc1cccc(NC(=O)CSc2ccccn2)n1	POLB inh 10µM, POLI inh inconclusive
Cc1ccc(NCCC(=O)c2ccc(Cl)cc2)cc1C	POLI inh 100µM
CCOc1cccc2c1Oc1nc(-c3ccccc3)nc(SCC(=O)Nc3ccc(F)cc3)c1C2	none
COc1ccc2[nH]c(C(=O)O)c(NS(=O)(=O)c3ccc(Cl)s3)c2c1	none
CCOc1ccc(OCC)c(NC(=O)c2cc(-c3cccs3)nc3ccccc23)c1	POLI inh 89µM, Pol kappa inh inconclusive
O=C(Nc1nc2c(F)cc(F)cc2s1)C1CC(=O)N(Cc2ccco2)C1 (stereo not given)	POLB inh 28.2µM, POLI inh 28.2µM, Pol kappa inh inconclusive, POLH inh 50.1µM
COC(=O)c1ccc(NC(=O)CN(c2cccc(C(F)(F)F)c2)S(C)(=O)=O)cc1	POLB inh inconclusive (no result: POLH inh)
CCc1ccccc1N1CSC2=C(C#N)C(c3cc(OC)c(OC)cc3OC)CC(=O)N2C1 (stereo not given)	KAT2A inh inconclusive
CCCNC(=O)CCc1cc(C(C)(C)C)c(O)c(C(C)(C)C)c1	none
CC(C)(C)NC(=O)c1ccc2nc(CCc3ccccc3)oc2c1	none
